Where “and” joins values, the source holds several entries; their conditions need not be identical. Equal values may be shown once. Results filed as inconclusive are left out. Entries that show only a call come without a potency. Calls of active or inactive are those of the source. Calls follow the shape of the dose curve; as a rule, active = well fitted cell-killing curve with a large enough effect; inconclusive = small, poorly fitted or top-dose-only effect; inactive = flat fitted curve, though single readings scatter.
Potency is read from the fitted curve at half-maximal effect.

The experiment is described as follows: qHTS of pediatric cancer cell lines to identify multiple opportunities for drug repurposing: Primary screen for DAOY cells (AID 1347090). Also: nearly all actives have a fitted effect of over 55% in size. Particulars: DAOY medulloblastoma viability, CellTiter-Glo luminescence, 48 h; series mostly up to 46 µM. The source says:
Drug repurposing or repositioning has been offered as a strategy for drug development in oncology programs. This approach has special potential for childhood cancers and other rare or orphan diseases, where the expected return on new drug development has been a disincentive to pharmaceuticals.
In this project we exploit the poly-pharmacology of drugs to discover new indications via phenotypic screening of a panel of 19 well-characterized cell lines derived from solid tumors seen in children and adolescents. The goal is to identify approved drugs with previously unrecognized anticancer properties that has the potential to reveal new mechanisms and biological processes involved in carcinogenesis or drug resistance. We employed a titration-based paradigm (quantitative high-throughput screening or qHTS), where all compounds were tested at multiple concentrations for their effect on cell viability. Concentration-response curves (CRCs) were derived directly from the primary screen, and both potency and efficacy values were used to identify compounds with robust bioactivity profiles. We screened the NIH Chemical Genomics Center (NCGC) Pharmaceutical Collection (NPC) and Mechanism Interrogation Plate (MIPE) small molecule collections of approved and investigational compounds against these cell lines; and measured metabolically active cells after 48 hours of compound treatment as a proxy for cell viability.
Assay Submitter: Nathalia J. Martinez, National Center for Advancing Translational Sciences, National Institutes of Health, Rockville, MD, USA; email: natalia.martinez@nih.gov
[1] Shen, M et al. Quantitative high-throughput phenotypic screening of pediatric cancer cell lines identifies multiple opportunities for drug repurposing. Oncotarget 2017 Dec 19;9(4):4758-4772. PMID 29435139.
The cells were obtained from University of North Carolina (UNC), Pediatric Preclinical Testing Program (PPT), and Coriell Institute (CI).
qHTS cell viability assay:
Cells were assayed in growth media at a density of 500-1,000 cells/well. Five microliters of cells were dispensed into 1,536-well, white, solid-bottom, TC-treated plates (Greiner Bio One) using a multidrop dispenser and incubated at 37 degrees C, 5% CO2, under a humidified atmosphere for 5 hours. Twenty-three nanoliters of compounds and controls (neutral control DMSO or positive control bortezomib at final concentration of 2.3 µM) were subsequently transferred by Kalypsys pintool. For primary screens, the MIPE collection was tested at 11-point dilutions (final concentrations range from 0.78 nM to 46 µM) and the NPC collection at 8-point dilutions (final concentrations range from 0.59 nM to 46 µM). Compounds tested in follow-up screens were assayed at 11-point dilutions. Cells were incubated for 48 hours, followed by addition of 3 uL of CellTiter-Glo (Promega). After a 15 min incubation at room temperature, samples were analyzed for luminescence intensity using a ViewLux High-throughput CCD imager equipped with clear filters.
In the case of `NCCc1cnc[nH]1`, the Potency entry was “inactive”.

For `CC(C)(C)C(=O)Oc1ccc(S(=O)(=O)Nc2ccccc2C(=O)NCC(=O)O)cc1`, the Potency result is “inactive”.

For the compound `Clc1ccccc1C(c1ccccc1)(c1ccccc1)n1ccnc1`, the Potency result was “inactive”.

`O=C(CCCN1CCC(O)(c2ccc(Cl)cc2)CC1)c1ccc(F)cc1`: the Potency entry was “inactive”.

As to `CN(C)CCOC(c1ccccc1)c1ccccc1`, the Potency entry was “inactive”.

`CC(C)NCC(O)COc1ccc(CCOCC2CC2)cc1` (stereo not given): the Potency entry is “inactive”.

On to `Cc1ccc(C(=O)Nc2ccc(S(=O)(=O)O)c3cc(S(=O)(=O)O)cc(S(=O)(=O)O)c23)cc1NC(=O)c1cccc(NC(=O)Nc2cccc(C(=O)Nc3cc(C(=O)Nc4ccc(S(=O)(=O)O)c5cc(S(=O)(=O)O)cc(S(=O)(=O)O)c45)ccc3C)c2)c1`, for which the Potency result was “inactive”.

For `Cc1ccccc1N1C(=O)c2cc(S(N)(=O)=O)c(Cl)cc2NC1C` (stereo not given), the Potency entry is “inactive”.

For the compound `O=C1N(c2ccccc2)c2ccccc2C1(Cc1ccncc1)Cc1ccncc1`, the Potency entry is “inactive”.

On to `CCN1CCCC1CNC(=O)c1cc(S(=O)(=O)CC)c(N)cc1OC` (stereo not given), for which the Potency result is “inactive”.

For `Cc1cn([C@H]2C[C@H](N=[N+]=[N-])[C@@H](CO)O2)c(=O)[nH]c1=O`, the Potency result is “inactive”.

Take `CCc1cccc2c3c([nH]c12)C(CC)(CC(=O)O)OCC3` (stereo not given): the Potency entry is “inactive”.

On to `CCC1(C)CC(=O)NC1=O` (stereo not given), for which the Potency result is “inactive”.

On to `NC(=O)NO`, for which the Potency result is “inactive”.

`CC(C)C(=O)Nc1ccc([N+](=O)[O-])c(C(F)(F)F)c1`: the Potency was 4.69 µM (active).

Take `Cc1ccc(-c2cc(C(F)(F)F)nn2-c2ccc(S(N)(=O)=O)cc2)cc1`: the Potency result was “inactive”.

With `O=c1[nH]cc(F)c(=O)[nH]1`, the Potency entry is “inactive”.

As to `NCCS(=O)(=O)O`, the Potency entry is “inactive”.

On to `COc1cc2nc(N3CCN(C(=O)C4COc5ccccc5O4)CC3)nc(N)c2cc1OC` (stereo not given), for which the Potency entry is “inactive”.

On to `Cc1cc(C(C)(C)C)c(O)c(C)c1CC1=NCCN1`, for which the Potency entry is “inactive”.

For `COc1cc2nc(N(C)CCCNC(=O)C3CCCO3)nc(N)c2cc1OC` (stereo not given), the Potency entry was “inactive”.

`Clc1ccc(C(c2ccccc2Cl)C(Cl)Cl)cc1` (stereo not given): the Potency entry is “inactive”.

As to `O=C1Cc2cc(CCN3CCN(c4nsc5ccccc45)CC3)c(Cl)cc2N1`, the Potency entry is “inactive”.

On to `CC[N+](CC)(CC)CCOc1cccc(OCC[N+](CC)(CC)CC)c1OCC[N+](CC)(CC)CC`, for which the Potency result was “inactive”.

Turning to `O=C(Nc1ccc([N+](=O)[O-])cc1Cl)c1cc(Cl)ccc1O`, the Potency is 1.46 µM (active) and 1.18 µM (active).

For `CC(C)(Oc1ccc(C2CC2(Cl)Cl)cc1)C(=O)O` (stereo not given), the Potency result is “inactive”.

Turning to `CCOC(=O)c1ncn2c1CN(C)C(=O)c1cc(F)ccc1-2`, the Potency result is “inactive”.

With `Clc1ccc2nsnc2c1NC1=NCCN1`, the Potency entry was “inactive”.

For the compound `NC(=O)OCC(COC(N)=O)c1ccccc1`, the Potency result was “inactive”.

Consider `CC[C@@]1(O)C(=O)OCc2c1cc1n(c2=O)Cc2cc3c(CN(C)C)c(O)ccc3nc2-1`, for which the Potency is 53.1 nM (active) and 296 nM (active).

In the case of `NC12CC3CC(CC(C3)C1)C2`, the Potency entry is “inactive”.

On to `CCOC(=O)C(C)(C)Oc1ccc(Cl)cc1`, for which the Potency entry is “inactive”.

On to `CN(C)C(=N)N=C(N)N`, for which the Potency entry is “inactive”.

Take `Cn1cnc2c1c(=O)[nH]c(=O)n2C`: the Potency entry was “inactive”.

As to `CN(C)c1nc(N(C)C)nc(N(C)C)n1`, the Potency entry is “inactive”.

As to `NS(=O)(=O)c1cc2c(cc1Cl)NCNS2(=O)=O`, the Potency result is “inactive”.

For `Nc1nc2c(ncn2COC(CO)CO)c(=O)[nH]1`, the Potency result is “inactive”.

Consider `CC(C(=O)O)c1cccc(C(=O)c2ccccc2)c1` (stereo not given), for which the Potency entry is “inactive”.

`CN1CCN2c3ccccc3Cc3ccccc3C2C1` (stereo not given): the Potency entry was “inactive”.

`CN1C(C(=O)Nc2ccccn2)=C(O)c2ccccc2S1(=O)=O`: the Potency entry was “inactive”.

The values are drawn from PubChem BioAssay (NCATS).
